Active and inactive are the calls of the source.
How the values were obtained:
[1] = small molecules captured by biotinylated probe aFSTL3 – biochemical, small-molecule microarray, fluorescence 635/667, stem cell growth factor project, primary screen (AID 1064); details: higher = more signal;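 note: measures binding of the biotinylated anti-FSTL3 antibody to printed compounds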
[2] = binders from COS7 lysate, DM2A8 probe, primary screen, torsin A project, cell lysate, small-molecule microarray, fluorescence 635/667 (AID 1065); details: higher = more signal, COS7 lysate expressing mutant human TOR1A
[3] = small molecules captured by biotinylated probe aFGF2 – biochemical, small-molecule microarray, fluorescence 635/667, stem cell growth factor project, primary screen (AID 1067); details: higher = more signal;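 note: measures binding of biotinylated aFGF2 protein to printed compounds on slides; z-score merges feature fluorescence and signal-to-noise across triplicate slides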
[4] = small molecules captured by biotinylated probe aFGF10 – biochemical, small-molecule microarray, fluorescence 635/667, stem cell growth factor project, primary screen (AID 1071); details: higher = more signal;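 note: score merges 667 nm spot intensity and signal to noise from triplicate slides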
[5] = molecular target: Neurogenic locus notch homolog protein 2 (Homo sapiens) (UniProt Q04721); assay: small molecules binding Notch2 protein – biochemical, small-molecule microarray, 635 nm fluorescence, stem cell growth factors, primary screen (AID 1073); details: higher = more signal
Neurogenic locus notch homolog protein 2 (Homo sapiens), sequence (Q04721 whole entry, looked up, canonical isoform): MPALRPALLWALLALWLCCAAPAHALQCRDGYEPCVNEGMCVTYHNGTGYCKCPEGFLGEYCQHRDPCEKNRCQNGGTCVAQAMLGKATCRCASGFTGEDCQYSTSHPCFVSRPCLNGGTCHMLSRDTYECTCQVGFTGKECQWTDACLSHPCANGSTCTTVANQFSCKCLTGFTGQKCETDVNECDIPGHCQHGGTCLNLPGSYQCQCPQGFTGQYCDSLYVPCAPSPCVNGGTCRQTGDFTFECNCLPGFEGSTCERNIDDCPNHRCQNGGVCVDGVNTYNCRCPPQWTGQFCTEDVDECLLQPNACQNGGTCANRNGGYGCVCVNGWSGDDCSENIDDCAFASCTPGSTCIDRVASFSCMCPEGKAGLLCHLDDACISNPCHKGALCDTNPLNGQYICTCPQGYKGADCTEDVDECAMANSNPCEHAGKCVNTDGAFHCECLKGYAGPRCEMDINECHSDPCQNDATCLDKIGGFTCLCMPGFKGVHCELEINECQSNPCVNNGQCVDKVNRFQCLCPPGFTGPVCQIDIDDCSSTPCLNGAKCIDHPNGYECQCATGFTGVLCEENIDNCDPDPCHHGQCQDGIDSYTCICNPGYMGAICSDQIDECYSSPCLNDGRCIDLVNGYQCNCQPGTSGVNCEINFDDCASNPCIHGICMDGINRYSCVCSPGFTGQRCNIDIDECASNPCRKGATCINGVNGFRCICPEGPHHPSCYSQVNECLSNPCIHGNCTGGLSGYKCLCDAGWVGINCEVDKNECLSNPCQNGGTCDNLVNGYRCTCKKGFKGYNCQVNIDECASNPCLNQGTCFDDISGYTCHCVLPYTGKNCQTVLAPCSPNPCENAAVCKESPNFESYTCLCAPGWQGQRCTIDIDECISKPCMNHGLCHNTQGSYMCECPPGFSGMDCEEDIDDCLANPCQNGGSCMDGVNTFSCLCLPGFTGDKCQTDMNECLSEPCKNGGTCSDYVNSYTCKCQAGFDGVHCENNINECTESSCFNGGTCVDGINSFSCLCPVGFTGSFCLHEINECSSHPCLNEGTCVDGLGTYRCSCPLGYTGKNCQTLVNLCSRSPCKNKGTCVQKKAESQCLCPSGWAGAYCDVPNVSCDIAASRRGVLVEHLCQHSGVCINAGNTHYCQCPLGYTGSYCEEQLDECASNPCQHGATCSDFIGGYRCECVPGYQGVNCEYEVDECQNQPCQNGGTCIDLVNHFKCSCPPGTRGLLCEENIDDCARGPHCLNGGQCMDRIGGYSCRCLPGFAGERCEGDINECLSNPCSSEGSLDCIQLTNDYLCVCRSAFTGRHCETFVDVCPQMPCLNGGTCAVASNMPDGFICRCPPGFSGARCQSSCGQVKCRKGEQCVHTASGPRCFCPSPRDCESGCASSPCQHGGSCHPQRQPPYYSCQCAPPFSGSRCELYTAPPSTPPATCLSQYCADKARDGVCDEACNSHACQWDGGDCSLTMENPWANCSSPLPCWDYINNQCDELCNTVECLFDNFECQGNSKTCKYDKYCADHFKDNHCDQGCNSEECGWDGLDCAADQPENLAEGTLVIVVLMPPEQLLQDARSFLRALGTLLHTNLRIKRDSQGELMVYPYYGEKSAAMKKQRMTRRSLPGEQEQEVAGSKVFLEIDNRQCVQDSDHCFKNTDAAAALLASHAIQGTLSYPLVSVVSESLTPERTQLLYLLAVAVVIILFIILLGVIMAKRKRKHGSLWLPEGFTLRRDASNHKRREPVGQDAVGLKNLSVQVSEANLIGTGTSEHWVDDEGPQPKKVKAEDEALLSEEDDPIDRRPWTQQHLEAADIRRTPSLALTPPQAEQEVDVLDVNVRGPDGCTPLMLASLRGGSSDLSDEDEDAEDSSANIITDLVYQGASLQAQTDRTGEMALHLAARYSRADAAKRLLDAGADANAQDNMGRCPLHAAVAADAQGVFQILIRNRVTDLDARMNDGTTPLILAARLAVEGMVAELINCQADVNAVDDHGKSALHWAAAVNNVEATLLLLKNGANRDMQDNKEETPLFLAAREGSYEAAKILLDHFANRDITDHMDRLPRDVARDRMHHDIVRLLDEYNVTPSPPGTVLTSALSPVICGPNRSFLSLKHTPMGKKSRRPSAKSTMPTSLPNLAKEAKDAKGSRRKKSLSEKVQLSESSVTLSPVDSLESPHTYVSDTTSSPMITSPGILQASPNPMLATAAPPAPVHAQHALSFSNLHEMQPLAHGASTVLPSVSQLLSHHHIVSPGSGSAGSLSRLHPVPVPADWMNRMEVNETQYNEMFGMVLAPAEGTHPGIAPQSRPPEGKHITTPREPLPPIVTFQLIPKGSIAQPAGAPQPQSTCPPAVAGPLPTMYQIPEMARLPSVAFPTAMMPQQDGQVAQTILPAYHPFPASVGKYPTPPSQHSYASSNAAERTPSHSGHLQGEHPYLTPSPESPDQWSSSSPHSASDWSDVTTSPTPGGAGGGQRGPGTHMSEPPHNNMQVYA

[6] = molecular target: Pro-neuregulin-1, membrane-bound isoform (Homo sapiens) (UniProt Q02297); assay: small molecules binding neuregulin-1 protein – biochemical, small-molecule microarray, fluorescence 635/667, psychiatric disease protein project, primary screen (AID 1075); details: NRG1 binding, 635 nm fluorescence, higher = more signal;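 note: score combines 667 nm spot fluorescence with signal to noise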
Pro-neuregulin-1, membrane-bound isoform (Homo sapiens), sequence (Q02297 whole entry, looked up, the tested form may be a part, canonical isoform): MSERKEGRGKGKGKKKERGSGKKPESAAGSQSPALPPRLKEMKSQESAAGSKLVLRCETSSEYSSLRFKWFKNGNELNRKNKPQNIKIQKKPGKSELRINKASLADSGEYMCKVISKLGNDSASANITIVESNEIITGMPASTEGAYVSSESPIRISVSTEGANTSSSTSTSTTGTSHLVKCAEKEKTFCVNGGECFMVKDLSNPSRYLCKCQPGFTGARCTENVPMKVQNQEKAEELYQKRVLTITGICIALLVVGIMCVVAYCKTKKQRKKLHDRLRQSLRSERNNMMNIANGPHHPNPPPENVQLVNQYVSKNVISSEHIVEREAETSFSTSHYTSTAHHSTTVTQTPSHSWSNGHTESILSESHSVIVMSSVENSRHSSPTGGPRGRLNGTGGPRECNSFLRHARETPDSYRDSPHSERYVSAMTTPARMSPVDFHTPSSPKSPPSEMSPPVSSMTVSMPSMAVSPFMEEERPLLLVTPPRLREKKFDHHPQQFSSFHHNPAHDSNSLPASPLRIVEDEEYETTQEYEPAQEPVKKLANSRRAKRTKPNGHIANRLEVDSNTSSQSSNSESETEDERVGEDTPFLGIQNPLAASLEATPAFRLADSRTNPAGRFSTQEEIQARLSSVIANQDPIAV

[7] = system: Neuregulin-1 EGF-like domain; assay: small molecules binding NRG1 EGF domain – biochemical, small-molecule microarray, 635 nm fluorescence, primary screen (AID 1081); details: higher = more signal;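 note: binding of the protein to compounds printed on small-molecule microarray slides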
[8] = FRG1 expression reporter modulators in myotubes – cell-based, C2C12 myotubes, firefly/Renilla luciferase, luminescence, FRG1 inhibition for FSHD, primary screen (AID 1084); details: FRG1 promoter luciferase, higher = more signal, called active from +8 up or from −8 down
[9] = small molecules captured by biotinylated probe aFST – biochemical, small-molecule microarray, fluorescence 635/667, stem cell growth factor project, primary screen (AID 1086); details: higher = more signal;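 note: score merges 667 nm fluorescence with signal-to-noise of each printed compound spot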
[10] = binders of probe aHhip on microarray, primary screen, stem cell growth factor project, biochemical, small-molecule microarray, fluorescence 635/667 (AID 1087); details: higher = more signal;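 note: score merges spot fluorescence at 667nm with spot signal to noise ratio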

| Structure (SMILES) | composite z-score [1] | composite z-score [2] | composite z-score [3] | composite z-score [4] | composite z-score [5] | composite z-score [6] | composite z-score [7] | z-score [8] | composite z-score [9] | composite z-score [10] |
| --- | --- | --- | --- | --- | --- | --- | --- | --- | --- | --- |
| CCc1cccc(NC(=O)O[C@H]2[C@H](OC(=O)Nc3ccccc3)[C@H](OC(=O)Nc3ccccc3)[C@@H](OC)O[C@@H]2CO)c1 | -0.0949 | 0.0776 | 0.0457 | 1.2 | 1.19 | 1.7 | 1.25 | 2.16 (inactive) | 0.766 | -0.201 |
| CC(C)=CCCC(C)=CC(O)C1C=CC2C(=O)N(c3ccccc3)C(=O)C2N1Nc1ccccc1F (stereo not given) | -0.0417 | -0.113 | -0.138 | 0.498 | 0.765 | 1.49 | 1.09 | 0.314 (inactive) | -0.174 | -0.329 |
| O=C1C2C=CC(C(O)C=Cc3ccc([N+](=O)[O-])cc3)N(Nc3ccccc3)C2C(=O)N1c1ccccc1 (stereo not given) | -0.134 | -0.0552 | 0.183 | 0.995 | 1.59 | 1.7 | 0.967 | -0.028 (inactive) | 1.22 | -0.0237 |
| CC1CC/C=C\[C@H]2OC34C=CCN(CCN5CCOCC5)C(=O)[C@H]3N(C(C)CO)C(=O)[C@@H]4C2C(=O)O1 (stereo not given in full) | -0.246 | -1.61 | -0.125 | -0.467 | -0.939 | -1.14 | 0.737 | -0.203 (inactive) | -0.311 | -0.0672 |
| COC(=O)[C@@]1(Cc2ccc(F)cc2)[C@H]2c3cc(C(=O)N(C)C)n(Cc4c(CO)[nH]cc(C)c4=O)c3C[C@H]2CN1C(=O)c1ccccc1 | 0.535 | -0.199 | 0.142 | 1.16 | 1.42 | 2.1 | 1.15 | 1.09 (inactive) | 0.255 | -0.0237 |
| O=C1O[C@H](c2ccccc2)[C@H](c2ccccc2)N2[C@H]1[C@@H](C(=O)Nc1nc3ccccc3s1)[C@]1(C(=O)Nc3ccc(C#CC4=CCCCC4)cc31)[C@H]2c1ccc(O)cc1 | -0.384 | 0.255 | -0.0281 | 0.352 | 0.747 | 1.44 | 1.1 | -0.305 (inactive) | 0.845 | -0.0994 |
| CC(C)C(=C=CC[C@@H](O)c1cccc(OCCO)c1)C[C@@H](O)COCc1ccccc1 | -0.0972 | -0.254 | -0.0835 | 0.45 | -0.554 | -0.0802 | -0.547 | -2.12 (inactive) | 0.182 | -0.188 |
